Results taken from PubChem BioAssay AID493008 (The Scripps Research Institute Molecular Screening Center, 2010).
The whole screen tested about 340,000 compounds, of which about 800 (0.24%) were called active. The sample holds actives, similar compounds and a random draw of the others, so the mix is not that of the screen.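 How the source made its calls: active means activation above the mean over all tested compounds plus 3 SD (cut at about 30% in these data); inactive means the rest.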

Target: Troponin I, cardiac muscle (Homo sapiens) + Troponin T, cardiac muscle (Homo sapiens) + Troponin C, slow skeletal and cardiac muscles (Homo sapiens) (UniProt P19429+P45379+P63316)
Experiment: cardiac RTF calcium sensitivity activators, primary screen, biochemical, IANBD-TnC fluorescence, EC20 calcium (AID 493008);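 further: rise in fluorescence read as greater calcium sensitivity of cardiac thin filaments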
Conditions: IANBD-labeled TnC RTF fluorescence at EC20 calcium; at 7.2 µM; active compounds read high; 0% EC20 calcium, 100% full calcium

Row | Structure (SMILES) | activation
1 | Nc1c(C(=O)c2cccs2)sc2nsc(SCCN3CCCCC3)c12 | 30.6% (active)
2 | O=C(NCc1ccccc1CN1CCCC1)c1cccc(S(=O)(=O)Nc2ccc(F)cc2)c1 | -1.12% (inactive)
3 | COc1ccc(OC)c(NC(=O)c2ccc3c(c2)C(=O)N(c2ccc(OC(C)=O)cc2)C3=O)c1 | 1.02% (inactive)
4 | NS(=O)(=O)c1ccc(N=Nc2c(O)[nH]c3ccc(Br)cc23)cc1 | -6.02% (inactive)
5 | NC(=O)c1ccc(NC(=O)COC(=O)c2c3c(nc4ccccc24)/C(=C\c2ccc4c(c2)OCO4)CCC3)cc1 | 514% (active)
6 | CCCNC(=O)C(=O)Nc1cc2c3c(c1)CCC(=O)N3CCC2 | -3.33% (inactive)
7 | COc1ccc(N2CC(C(=O)N[C@@H](C)C(=O)N3CCCCC3)CC2=O)cc1 (some centres undefined) | 2.39% (inactive)
8 | CN1C(=O)/C(=C/C=C2\SCCN2C)OC1=S | 34% (active)
9 | CCCN(CCC)c1nc2c(C)cccn2c(=O)c1/C=C1/SC(=S)N(Cc2ccco2)C1=O | 34% (active)
10 | O=C(/C=C/c1ccc2c(c1)OCCO2)c1ccc(O)cc1 | -0.07% (inactive)
11 | CN(C)c1ccc(C=C2C(=O)OC3(CCCC3)OC2=O)cc1 | -3.77% (inactive)
12 | OC1CN=C2Sc3ccccc3N2C1 (centres undefined) | -0.74% (inactive)
13 | CCCCCCc1cc2cc(-c3nnc(-c4ccccc4)o3)c(=O)oc2cc1O | 76.8% (active)
14 | CC1=C(C(=O)OCc2ccccc2)C(c2ccco2)n2ncnc2N1 (centres undefined) | 8.65% (inactive)
15 | Cc1ccnc(N2CCN(C(=O)CSc3nc4ccccc4nc3N3CCCCC3)CC2)c1 | 0.05% (inactive)
16 | O=C(Nc1cccc(F)c1)c1coc(=O)c(Br)c1 | 2.96% (inactive)
17 | Cc1ccc(CS(=O)(=O)CCC(=O)NC2CC2)cc1 | -1.46% (inactive)
18 | CNc1nc2c(C)cccn2c(=O)c1C=Nc1ccc(OC)cc1 | -1.57% (inactive)
19 | O=C(c1cc(-c2ccc(O)cc2)on1)N1CCCc2ccccc21 | 6.06% (inactive)
20 | O=C(NCCc1c[nH]c2ccccc12)C1CCN(Cc2ccc(Br)cc2)CC1 | -15.1% (inactive)
21 | COc1cccc2c1C(=O)c1c(O)c3c(c(O)c1C2=O)CC(O)(C(C)=NNC(=O)c1ccc(Cl)c(Cl)c1)CC3OC1CC(N)C(O)C(C)O1 (centres undefined) | 220% (active)
22 | Cc1ccccc1-n1c(C)cc(/C=C2\NC(=O)NC2=O)c1C | -2.97% (inactive)
23 | Oc1ccc(-c2nc3ccccc3nc2-c2ccc(O)cc2O)c(O)c1 | 2.23% (inactive)
24 | CCOc1cc(-c2cc(-c3ccc(NC(C)=O)cc3)nc(N)c2C#N)ccc1O | -2.6% (inactive)

Row | Structure (SMILES) | activation
25 | Cc1cccc2cc3c(N)c(C(=O)N4CCCc5ccccc54)sc3nc12 | 44.8% (active)
26 | C[C@H](NC(=O)c1ccccc1Cl)C(=O)OCCOc1cccc(Cl)c1 | 1.17% (inactive)
27 | Cc1ccc2nc(SCC(=O)N3CCN(c4ccccc4)CC3)nc(=O)n2c1 | -2.94% (inactive)
28 | CCOC(=O)c1ccccc1OC(=O)Oc1ccccc1C(=O)OCC | 0.28% (inactive)
29 | CCOc1ccc(N(CC(=O)NCCOc2ccccc2OC)S(=O)(=O)c2ccccc2)cc1 | 2.75% (inactive)
30 | CCCN(CCC)C(=O)C1c2ccccc2Oc2ccccc21 | 98.3% (active)
31 | CN(CCc1ccccc1)C(=O)c1cccc(NC(=O)Cc2cccc(NC(=O)C3CCCN(C(=O)CCc4ccccc4)C3)c2)c1 (centres undefined) | -0.28% (inactive)
32 | COc1ccc(C(=O)OCc2cc(=O)n3ccsc3n2)cc1F | -7.02% (inactive)
33 | COc1ccc(C(CNCC(=O)Nc2ccccc2F)N(C)C)cc1 (centres undefined) | -1.39% (inactive)
34 | C=CC[C@H](CC(=O)NCCO)C(=O)N[C@@H](COC(=O)[C@@H](CC=C)Cc1ccc(F)cc1)Cc1c[nH]c2ccccc12 | 2.33% (inactive)
35 | CCOC(=O)c1c(NC(=O)C2CC=CCC2C(=O)O)sc(C)c1CC (centres undefined) | 1.94% (inactive)
36 | Cc1ccsc1-c1cc(C(=O)O)c2c(ccc3ccccc32)n1 | 2.92% (inactive)
37 | Cc1c(CCC(=O)O)c(=O)oc2cc3occ(-c4ccccc4)c3cc12 | 5.11% (inactive)
38 | ClC1(Cl)CC1CSc1ncn[nH]1 (centres undefined) | 2.22% (inactive)
39 | Cc1cc(OC(C)C(=O)NC2CC(C)(C)NC(C)(C)C2)c2c(C)cc(=O)oc2c1 (centres undefined) | -6.45% (inactive)
40 | COc1ccc(N2CCN(S(=O)(=O)c3ccc4c(c3)NC(=O)C(C)C(=O)N4)CC2)cc1 (centres undefined) | -1.46% (inactive)
41 | CC(C)CC(CCc1ccccc1)OS(N)(=O)=O (centres undefined) | -4.63% (inactive)
42 | COc1ccc(C(=O)Nc2ccc(-n3nncc3C(C)(C)C)cc2)cc1 | -5.43% (inactive)
43 | COc1cc(S(=O)(=O)N2CCN=C2c2ccccc2)ccc1Cl | -3% (inactive)
44 | CCc1ccc2ncc(C(=O)c3ccccc3)c(N3CCOCC3)c2c1 | 6.46% (inactive)
45 | COc1ccc(OC)c(CCNC(=O)c2nn(C)c3c2CS(=O)(=O)c2ccccc2-3)c1 | -2.91% (inactive)
46 | CCN(CC)CCCC(C)n1c2nc(=O)[nH]c(=O)c-2nc2cc(Cl)ccc21 (centres undefined) | 1960% (active)
47 | COc1ccc(N(C(=O)CNC(=O)c2ccco2)C(C(=O)NCC2CCCO2)c2ccccc2)cc1Cl (centres undefined) | -5.45% (inactive)
48 | COc1ccc(C23NCCN2C(=O)c2ccccc23)cc1 (centres undefined) | -1.61% (inactive)

Row | Structure (SMILES) | activation
49 | CCOc1cc(/C=C(\C#N)c2nc(-c3cccs3)c(NC(C)=O)s2)ccc1O | 53.3% (active)
50 | C=CCNc1nnc(SCC(=O)N2CCCCC2)c2ccccc12 | 33.8% (active)
51 | CC(C)(C)c1ccc(/C=C/C(=O)NC2CCS(=O)(=O)C2)cc1 (centres undefined) | 8.91% (inactive)
52 | Cc1ccc(S(=O)(=O)n2cccc2CO)cc1 | 3.89% (inactive)
53 | CC1CCCCC12NC(=O)N(CC(=O)OCc1c(F)cccc1Cl)C2=O (centres undefined) | -6.16% (inactive)
54 | O=C(COC(=O)c1cccc(Br)c1)Nc1cccc2c1C(=O)c1ccccc1C2=O | -3.82% (inactive)
55 | COc1ccc(-c2cc(C(=O)N3CCN(c4ccc(F)cc4)CC3)no2)cc1 | -6.29% (inactive)
56 | CCOC(=O)/C(C#N)=C/c1ccc(OCC(=O)Nc2ccccc2)c(OC)c1 | 6.94% (inactive)
57 | CC1CCCN(CCCNC(=O)CN2C(=O)COc3ccc(S(=O)(=O)N4CCOCC4)cc32)C1 (centres undefined) | -3.28% (inactive)
58 | N#C/C(=C/c1ccc(N2CCOCC2)o1)C(=O)N1CCOCC1 | 64.8% (active)
59 | Cc1nc(N=C(N)N)nc2c(C)cccc12 | -2.23% (inactive)
60 | CN1C(=O)c2cccc3c(N)ccc(c23)C1=O | 1160% (active)
61 | CC1CN(Cc2ccccc2)C(=S)NC1=O (centres undefined) | -1.27% (inactive)
62 | Cn1c(=O)c(=O)n(C)c2cc(S(=O)(=O)NCCN3CCN(c4ccccc4F)CC3)ccc21 | -1% (inactive)
63 | COCCCNC(=O)CNC(=S)N(Cc1cc(OC)c(OC)c(OC)c1)C1CCCC1 | -8.44% (inactive)
64 | Cc1ccccc1NC(=O)CCNS(=O)(=O)c1ccc2[nH]c(=O)oc2c1 | -6.99% (inactive)
65 | Cc1cccc(NC(=O)CN2CCN(CC(=O)NCC3(N4CCCCC4)CCCCC3)CC2)c1C | -1.57% (inactive)
66 | Cc1nc([N+](=O)[O-])cn1CC(=O)Nc1ccc(Cl)cc1 | 0.6% (inactive)
67 | CC1(C)Cc2nc3sc4c(SCC(=O)NC(c5ccccc5)c5ccccc5)ncnc4c3cc2CO1 | -4.73% (inactive)
68 | O=C(O)/C=C/c1ccc(OCCCF)cc1 | -2.79% (inactive)
69 | Cc1cc(F)ccc1N1CCC(N2CCN(C)C(CCO)C2)CC1 (centres undefined) | 0.01% (inactive)
70 | O=C(COC(=O)Cn1cnc2ccccc21)Nc1cccc2c1C(=O)c1ccccc1C2=O | 45.7% (active)
71 | O=C(NC(=O)N1CCOCC1)c1ccccc1 | -4.59% (inactive)
72 | CCOC(=O)c1cc2n(c1N)-c1ccccc1C2=O | 40.9% (active)

Row | Structure (SMILES) | activation
73 | Cc1cccc(C)c1NC(=O)CCCSc1nnc(-c2ccco2)n1-c1ccccc1 | -3.75% (inactive)
74 | O=C(OCCOc1ccccc1Cl)c1cc(S(=O)(=O)N2CCCCC2)ccc1N1CCOCC1 | -4.46% (inactive)
75 | O=C(N[C@H]1C/C=C\C(c2cccc(F)c2)N(Cc2ccccc2)C(=O)C1)OCC1c2ccccc2-c2ccccc21 (some centres undefined) | -0.43% (inactive)
76 | COc1ccc([N+](=O)[O-])cc1NC(=O)CC1SC(=Nc2cccc(C)c2C)N(/N=C(\C)c2ccc(C)cc2)C1=O (centres undefined) | -1.84% (inactive)
77 | CCCCNC(=O)Nc1c(C)cc(SC#N)cc1C | -8.62% (inactive)
78 | CCOc1ccc(C2c3[nH]c4ccccc4c3CCN2Cc2cccn2-c2ncccn2)cc1 (centres undefined) | 1.17% (inactive)
79 | Cc1ccc(C(=O)O)c(NC=O)c1OCc1ccccc1 | -0.38% (inactive)
80 | O=C(N/N=C/C=C/c1ccco1)c1cccs1 | 1.5% (inactive)
81 | CN(O)C(=S)c1ccccc1 | -1.46% (inactive)
82 | C=CCC(C(=O)c1ccccc1)[N+](C)(C)CC=C (centres undefined) | -2.42% (inactive)
83 | Cc1c(C)n2c(SCC(=O)NC3CCCC3)nnc2[nH]c1=O | 0.28% (inactive)
84 | CCOc1ccc(OCC(=O)OC(C)C(=O)NC2CCCCC2C)cc1 (centres undefined) | 0.95% (inactive)
85 | O=C1Nc2ccccc2/C1=C/c1ccnc2ccccc12 | 3.84% (inactive)
86 | COc1ccc(CNC(=O)COC(=O)C2=Cc3ccccc3OC2)cc1 | -9.53% (inactive)
87 | Cc1nn(-c2ncccn2)c2c1C(=O)CC(C)(C)C2Br (centres undefined) | 1.48% (inactive)
88 | CN(c1ccccc1)S(=O)(=O)c1ccc(NC(=O)COc2ccccc2)cc1 | 0.63% (inactive)
89 | CC1(C)OC(=O)C(=CSc2ccc(C(C)(C)C)cc2)C(=O)O1 | -0.02% (inactive)
90 | CCOc1cc(C=NNC(=O)CCCC(=O)NN=Cc2ccc(O)c(OCC)c2)ccc1O | 3.71% (inactive)
91 | CCC1(C)COC(c2ccc(OC)c(OC)c2)OC1 (centres undefined) | 15.5% (inactive)
92 | COc1ccc(CN(C)C(=S)Nc2ccc(Cl)cc2Cl)cc1 | 5.9% (inactive)
93 | CC1(C)CN(c2ccc(-c3ccnc4ncnn34)cc2)C1=O | 2.76% (inactive)
94 | Nc1nc(SCC(=O)N2CCN(S(=O)(=O)c3ccc(Cl)cc3)CC2)n[nH]1 | 11.6% (inactive)
